An excerpt weighted towards active compounds, which were near 3.2% of everything screened.
Nrf2 ARE act: Nrf2 pathway activation. AREc32 ARE-luciferase reporter (MCF7-derived line), luminescence, 24 h. Potency, µM (highest dose often 46.1 µM), without a hit: at the top dose activation, hits mostly activators. hit rate 0.31% among 410,000. AID 624171; note: potency is the fitted concentration of half-maximal effect; % of control where 0% means no effect; nearly all actives have a fitted effect of over 65% in size
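AREc32 cells carrying an ARE-driven firefly luciferase reporter were seeded at 1000 cells/well in OPTI-MEM with 5% FBS, then exposed to compound for 24 hr at 37 deg C. Luminescence was read with Steady-Glo after 30 min at RT.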
p53 reactivation: mutant p53 re-activation in reporter cells | H1299 p53-A138V BP100-luciferase reporter, luminescence, 24 h | Potency, µM (titrated, usually from 92.2 µM), for inactives: at the highest dose activity change, positive = activation, actives largely listed as activators | hit rate 0.063% among 320,000 | AID 504706; note: potency is the fitted concentration of half-maximal effect; % of control where 0% means no effect; nearly all actives have a fitted effect of over 45% in size
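H1299 (p53-null), stable ts p53-A138V + BP100-Luc; 1000 cells/well, Opti-MEM/10% FBS; cpd 4 pt, 1:5; 24 h, 37 deg C, 5% CO2; detection reagent 10 min RT; luminescence.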
BRCA1 expr act: increases BRCA1 expression; hit rate 1.1% among 380,000; Potency, µM (series often up to 46.1 µM), for the others: top-dose activation, actives largely listed as activators; MCF7-BRCA1-FFLuc reporter, luminescence, 48 h; response scale: scaled: vehicle 0%, 10 µM genistein 100%; note: potency is the fitted concentration of half-maximal effect; nearly all actives have a fitted effect of over 80% in size
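Compounds are tested at multiple concentrations on MCF7 BRCA1-luciferase reporter cells seeded at 2000 per well; after 48 h, a single luminescence end-point is taken and curves fitted to the normalized data.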
Nrf2 inh: blocks Nrf2 signaling; A549 ARE-Fluc reporter, luciferase luminescence, 18-24 h; Potency, µM (series often up to 46 µM), inactives show at the top dose activity change, negative = inhibition, actives largely listed as inhibitors; hit rate 2.1% among 360,000; note: potency is the fitted concentration of half-maximal effect; % is set by controls: 0 for no effect and ±100 for the full control effect; nearly all actives have a fitted effect of over 60% in size
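A549 ARE_Fluc cells (5000/well, 5% FBS OPTI-MEM) pre-incubated 2 h, then treated with compounds 18-24 h at 37C/5% CO2 in concentration-response. CellTiter-Fluor viability read first; BugLite luciferase luminescence after 15 min at room temperature gives Nrf2 activity.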
IL-2 act: activates IL-2 in a cell-based reporter assay; AID 652025; activation, % (series mostly up to about 46 µM); IL-2 activation reporter assay, cell-based qHTS; stimulated with anti-CD3/CD4/CD28 beads; in transgenic mouse T cells; hit rate 0.065% among 360,000; in the data active = activation above about 50%; inconclusive = mostly about 30% to 49%; note: 0% is about no effect
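Screening format: compound pinned onto unstimulated transgenic mouse T cells, 60 min incubation, then anti-CD3/anti-CD4/anti-CD28 bead stimulation for 18 hours at 37 degrees C, followed by EGFP and DsRed detection.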
A549 tox: A549 cytotoxicity, counter-screen for Nrf2 inhibitors. Potency, µM (highest dose often 46 µM), for the others: at the top dose activity change, negative = cytotoxicity, usual class: inhibitors. AID 504648. hit rate 0.16% among 390,000. A549 ARE-Fluc cells, CellTiter-Fluor viability, 18-24 h; note: potency is the fitted concentration of half-maximal effect; % is set by controls: 0 for no effect and ±100 for the full control effect
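A549 ARE_Fluc cells in 5% FBS OPTI-MEM were exposed to compounds in concentration-response for 18-24 h at 37 deg C. Viability was read by CellTiter-Fluor fluorescence (Ex 405/Em 525) after 30 min, before the luciferase read.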
Active calls of the source: *; ? = inconclusive; . = no result shown; ! = a repeat was not active; [ ] = remark or other dose. Unless noted, calls come from the whole dose curve; as a rule, active = well fitted curve in the direction sought with a large enough effect; inconclusive = small, poorly fitted or top-dose-only effect, or another doubt; inactive = no such curve, though single readings can be large; an effect the other way counts as inactive or inconclusive.

SMILES | Nrf2 ARE act | p53 reactivation | BRCA1 expr act | Nrf2 inh | IL-2 act | A549 tox
COc1cccc(NC(=O)Nc2ccc(C)c(Cl)c2)c1 | 1% | 25% | 7.1µM* | 6% | -3 | 0%
O=C(CSc1ccsc1[N+](=O)[O-])NCc1ccccc1 | 14% | 8% | ? | ? | 0 | -7%
COc1ccc2nc(NC(=O)C3CCN(C(=O)c4ccco4)CC3)sc2c1 | 3% | 17% | 13µM* | 1% | -2 | -3%
COC(=O)c1ccc(COC(=O)CCC(=O)c2cccs2)cc1 | 4% | ? | 10µM* | ? | -4 | -3%
COc1ccc2cc(CCNC(=O)c3cccs3)c(=O)[nH]c2c1 | 3% | ? | 2.8µM* | ? | -2 | 0%
O=C(C[n+]1ccccc1)c1ccc(I)cc1 | . | . | 17% | . | . | .
CCOC(=O)C1CCN(C(=O)C2CCN(S(=O)(=O)c3c(C)noc3/C=C/c3ccc(C)cc3)CC2)CC1 | 3% | . | -35% | . | . | -1%
O=C(Nc1cc(Br)ccc1O)c1cnn2c(C(F)F)cc(C3CC3)nc12 | 2.5µM* | 6% | -48% | -6% | -1 | 8%
Cc1cc2c(s1)c1cnn(Cc3cc(C(F)(F)F)ccc3F)c(=O)c1n2C | . | . | . | 4% | . | 0%
Cc1cc(OCc2cc(C(=O)N(C)Cc3ccccn3)no2)cc(C)c1Cl | 4% | 3% | 11µM* | ? | -1 | 12%
COc1ccccc1CNC(=O)CSc1ccsc1[N+](=O)[O-] | 10% | ? | 13µM* | ? | 0 | 0%
N#Cc1cc2sc3nc4ccccc4n3c2cc1C#N | . | 1% | . | . | . | .
COc1ccc(-n2ncc(C(=O)NCCc3ccsc3)c2C2CCN(C(=O)OC(C)(C)C)CC2)cc1 | 2% | . | . | ? | . | -17%
Cc1c(Cl)cccc1NC(=O)Cn1cnc2nc3c(cc2c1=O)CCCC3 | 3% | . | . | . | . | -3%
CCC(NC(=O)CCl)c1ccc(C)cc1 (stereo unspecified) | ? | -12% | 10% | 23µM* | -2 | ?
C/C(=N\OCC(=O)Nc1ccccc1Br)c1cccs1 | 22µM* | 2% | 10% | 11% | -1 | 19%
COc1ccc(-c2[nH]c(-c3ccccc3)nc2SCC(=O)Nc2ccc3c(c2)OCO3)cc1 | 7% | . | . | ? | . | ?
CCCN1C(=O)c2ccccc2NC1c1ccc(OC)c(COc2cccc(C)c2C)c1 (stereo unspecified) | . | . | -44% | 26µM* | . | -8%
CN1CCS/C1=C/C=C1/SC(=S)N(Cc2ccccc2)C1=O | 5% | ? | 13µM* | 9% | 3 | ?
COc1ccc(OC)c(NC(=O)C(OC(=O)CNC(=O)c2ccccc2)c2ccccc2)c1 (stereo unspecified) | . | . | . | -2% | . | -6%
CCc1ccc2occ(CC(=O)Nc3c(C(=O)c4ccccc4)oc4ccccc34)c2c1 | 1% | . | . | 5% | . | 5%
COc1ccc(OC)c(CCNC(=O)c2cnn(-c3ccccc3Cl)c2C2CCN(C(=O)OC(C)(C)C)CC2)c1 | -1% | . | . | ? | . | ?
COc1ccccc1C1=Nn2c(nc3sc(C(=O)Nc4ccccc4Cl)c(C)c3c2=O)SC1 | 0% | . | . | ? | . | -5%
COc1cc(N=c2ssnc2Cl)c(OC)cc1Cl | 8% | -32% | -15% | 23µM*! | -1 | ?
COc1cccc(-c2ncc3ccccc3c2COC(=O)c2ccc(Br)cc2)c1 | 3% | -8% | 9% | -19% | 0 | 4%
SMILES | Nrf2 ARE act | p53 reactivation | BRCA1 expr act | Nrf2 inh | IL-2 act | A549 tox
O=C(CSc1nc2ccccc2n1Cc1ccccc1)N/N=C/c1ccco1 | ? | -2% | -3% | 8.2µM* | 0 | -18%
COc1ccc(Nc2ncnc3sccc23)cc1 | 3% | ? | 7.1µM* | 4% | -1 | 0%
Cc1ccc(C(=O)NCc2cccnc2)cc1S(=O)(=O)N1CCCCCC1 | 0% | -4% | -39% | 8.2µM* | -2 | -4%
O=S(=O)(Nc1ccc(Cc2ccncc2)cc1)c1ccc(Br)s1 | 0% | 0% | -27% | ? | -3 | 0%
CCc1ccc(S(=O)(=O)/N=C2\C=C(Nc3cccc(C(=O)O)c3)C(=O)c3ccccc32)cc1 | -3% | -8% | -67% | 21µM* | -6 | ?
O=C(NCc1ccc(F)cc1)c1cc2cccc3c2n1CCS3 | 9% | . | . | . | . | 13%
O=C(Cc1cnn(-c2ccccc2)c1)c1ccc(O)c(O)c1O | 3% | 26% | 5.6µM* | -15% | 0 | -6%
COC(=O)Cn1c(=NC(=O)c2ccc3c(c2)OCCO3)sc2ccccc21 | 4% | . | . | . | . | 11%
COc1ccccc1NC(=O)C(Cc1ccccc1)NS(=O)(=O)c1ccc2c(c1)CCN2C(C)=O (stereo unspecified) | 0% | . | . | -23% | . | 6%
CCC1CCCCN1C(=O)c1cc(-c2ccc(Cl)c(Cl)c2)on1 (stereo unspecified) | 3% | ? | 11µM* | -15% | -1 | -14%
O=C1c2ccccc2CN1c1ccccc1 | 4% | 8% | 6.3µM* | ? | -1 | 1%
O=C(CN1CCOCC1)Nc1ccc(-c2nc3ccccc3[nH]2)cc1 | 3% | 16% | 11µM* | 10% | -1 | -3%
Nc1nc2ccccc2cc1C(=O)NCc1ccc(Cl)cc1Cl | 4% | . | -38% | . | 2 | .
CC1Sc2n(c3ccccc3[n+]2C)N=C1c1ccccc1 (stereo unspecified) | ? | 7% | -77% | 12µM* | -4 | -18%
COCCN1C(=O)c2[nH]nc(-c3c(C)cc(C)cc3O)c2C1c1cccc(O)c1 (stereo unspecified) | 0% | . | . | 27% | . | 0%
C[C@H](NC(=O)N1CCn2c1nc1ccccc12)C(=O)NC1CCCCC1 | 0% | 2% | 2% | 1% | -2 | -5%
O=C(Cn1nnc(-c2ccc(F)cc2)n1)N1CCCCC1 | 0% | -3% | 26% | 14% | -4 | -1%
CCCCN(C(=O)C1CCC(CNS(=O)(=O)c2cccc3nsnc23)CC1)c1ccccc1 (stereo unspecified) | -1% | . | . | 26µM* | . | -8%
Cc1nc2nc(SCc3ccccc3)nn2c(C)c1C | 4% | ? | 92% | 24% | 2 | 13%

Bioassay records: PubChem, National Center for Advancing Translational Sciences (NCATS)
